# Laboratory results from PubChem BioAssay (Tox21).
# Records with an inconclusive call do not appear. Where a call stands in place of a potency, no number is given. Unmarked numbers belong to inactive results. The source made the active and inactive calls. Calls follow the shape of the dose curve; as a rule, active = well fitted curve in the direction sought with a large enough effect in the repeat runs; inconclusive = weak or mixed curves; inactive = no such curve, though single readings can be large; an effect the other way counts as inactive or inconclusive.
# Experiment: qHTS RealTime-Glo MT Cell Viability Assay in HEK293 cells - 8 hour (AID 1224887); also: nearly all actives have a fitted effect of over 50% in size; as to activity change, negative = cytotoxicity: top concentration of the series differs between compounds
# Settings: RealTime-Glo luminescence; series mostly up to 76.8 µM
# Procedure, shortened: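 Nonlytic bioluminescent viability monitoring. HEK293 at 600 cells/well with reagent; 5 h settle; compound transfer by pintool; plates held at 37 C and read at set time points.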
# Potency is read from the fitted curve at half-maximal effect.
SMILES,Potency,"activity change, negative = cytotoxicity"
CC(CCO)CCc1ccccc1 (centres undefined),inactive,
ON(Cc1ccccc1)Cc1ccccc1,inactive,
CC(C)CCCCCOC(=O)CCCCC(=O)OCCCCCC(C)C,inactive,
C[Si]1(C)O[Si](C)(C)O[Si](C)(C)O1,inactive,
CCCCN(CCCC)CCCOC(=O)c1ccc(N)cc1,inactive,
CCN(CC)CCNC(=O)c1ccc(NC(C)=O)cc1,inactive,
CC(C)CCCCCCOC(=O)CCCCC(=O)OCCCCCCC(C)C,inactive,
C/C(=N/NC(=O)c1ccncc1)C(=O)O,inactive,
Nc1c(I)cc(I)c(C(=O)N(CCC(=O)O)c2ccccc2)c1I,inactive,
CCCCCCCCCCCCCCC[C@H](O)[C@@H](N)CO,23.9 µM (active),
O=C(C(=O)c1ccccc1)c1ccccc1,inactive,
Cc1ccc(/C=N/n2c(-c3ccccc3)csc2=S)cc1,inactive,
CC[C@H](NC(=O)c1cc(F)ccc1NS(=O)(=O)c1cccc2cccnc12)c1ccccc1,inactive,
O=C(OCCOCCO)c1ccccc1Nc1cccc(C(F)(F)F)c1,inactive,
CC(=O)Oc1ccc(C(=C2CCCCC2)c2ccc(OC(C)=O)cc2)cc1,inactive,
COCC(O)CO (centres undefined),inactive,

SMILES,Potency,"activity change, negative = cytotoxicity"
CC(C)c1nnc2ccc(-c3ocnc3-c3cc(F)ccc3F)cn12,19.5 µM (active),
O=C(CCCCCCCCC#CI)Oc1ccccc1,inactive,
Cc1ccc(S)cc1,inactive,
CC(C)(C)C(=O)C(Oc1ccc(Cl)cc1)n1ccnc1 (centres undefined),inactive,
c1cnc2c(n1)CCCC2,inactive,
CC1CN(c2cc3c(cc2F)c(=O)c(C(=O)O)cn3-c2ccc(F)cc2F)CCN1 (centres undefined),,7.56% [at 6.97 µM]
COc1cc2c(cc1OC)-c1cc(=Nc3c(C)cc(C)cc3C)n(C)c(=O)n1CC2,inactive,
OC/C(Br)=C(\Br)CO,inactive,
Cc1nc2ccccn2c(=O)c1CCN1CCC(C(=O)c2ccc(F)cc2)CC1,8.49 µM (active),
CCc1c2c(nc3ccc(OC(=O)N4CCC(N5CCCCC5)CC4)cc13)-c1cc3c(c(=O)n1C2)COC(=O)[C@]3(O)CC,inactive,
CCc1cccc(N(C)C(N)=Nc2cccc3ccccc23)c1,inactive,
NC(=O)Nc1ccc(Cl)cc1,inactive,
CN(C(=O)C(Cl)Cl)c1ccc(OC(=O)c2ccco2)cc1,inactive,
O=Cc1c(Cl)cccc1Cl,inactive,
O=C(NCCCN1CCOCC1)c1ccc(Cl)cc1,inactive,

# Experiment: A CellTox Green Cytotoxicity Assay to monitor cytotoxicity in HEK293 cells - 16 hour (AID 1224888); also: nearly all actives have a fitted effect of over 35% in size
# Settings: CellTox Green fluorescence; series mostly up to 76.8 µM
# Procedure, shortened: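 Cytotoxicity was tracked continuously in HEK293 cells by a DNA-binding dye excluded from viable cells. Compounds were transferred in DMSO 5 h after seeding; fluorescence was recorded at intervals up to 40 h.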
SMILES,Potency,activity change
CC(CCO)CCc1ccccc1 (centres undefined),inactive,
Cc1nccn1-c1ccc(Sc2cccc(C3(C(N)=O)CCOCC3)c2)cc1,inactive,
ON(Cc1ccccc1)Cc1ccccc1,inactive,
CC(C)CCCCCOC(=O)CCCCC(=O)OCCCCCC(C)C,inactive,
C[Si]1(C)O[Si](C)(C)O[Si](C)(C)O1,inactive,
CCCCN(CCCC)CCCOC(=O)c1ccc(N)cc1,inactive,
CCN(CC)CCNC(=O)c1ccc(NC(C)=O)cc1,inactive,
CC(C)CCCCCCOC(=O)CCCCC(=O)OCCCCCCC(C)C,inactive,
C/C(=N/NC(=O)c1ccncc1)C(=O)O,inactive,
Nc1c(I)cc(I)c(C(=O)N(CCC(=O)O)c2ccccc2)c1I,inactive,
CCCCCCCCCCCCCCC[C@H](O)[C@@H](N)CO,21.3 µM (active),
O=C(C(=O)c1ccccc1)c1ccccc1,inactive,
Cc1occc1C(=O)Nc1ccc(C(=O)N2CCC(F)(F)/C(=C\C(=O)N3CCC(N4CCCCC4)CC3)c3ccccc32)cc1,inactive,
CC[C@H](NC(=O)c1cc(F)ccc1NS(=O)(=O)c1cccc2cccnc12)c1ccccc1,inactive,
O=C(OCCOCCO)c1ccccc1Nc1cccc(C(F)(F)F)c1,inactive,
CC(=O)Oc1ccc(C(=C2CCCCC2)c2ccc(OC(C)=O)cc2)cc1,inactive,
COCC(O)CO (centres undefined),inactive,
CC(C)c1nnc2ccc(-c3ocnc3-c3cc(F)ccc3F)cn12,inactive,
O=C(CCCCCCCCC#CI)Oc1ccccc1,inactive,

SMILES,Potency,activity change
Cc1ccc(S)cc1,inactive,
CO[Si](C)(OC)OC,inactive,
CC(C)(C)C(=O)C(Oc1ccc(Cl)cc1)n1ccnc1 (centres undefined),inactive,
c1cnc2c(n1)CCCC2,43.6 µM (active),
c1cc[c]([Bi]([c]2ccccc2)[c]2ccccc2)cc1,inactive,
CC1CN(c2cc3c(cc2F)c(=O)c(C(=O)O)cn3-c2ccc(F)cc2F)CCN1 (centres undefined),,"-0.883% [at 6.97 µM, active compounds read high]"
COC(=O)Nc1nc2ccc(C(=O)c3cccs3)cc2[nH]1,inactive,
COc1cc2c(cc1OC)-c1cc(=Nc3c(C)cc(C)cc3C)n(C)c(=O)n1CC2,inactive,
COc1cc2c(N3CCN(C(=O)Nc4ccc(OC(C)C)cc4)CC3)ncnc2cc1OCCCN1CCCCC1,inactive,
OC/C(Br)=C(\Br)CO,inactive,
Cc1nc2ccccn2c(=O)c1CCN1CCC(C(=O)c2ccc(F)cc2)CC1,inactive,
NC(=O)N(O)[C@@H]1C=C[C@H](Oc2cccc(Oc3ccc(F)cc3)c2)C1,inactive,
CCc1c2c(nc3ccc(OC(=O)N4CCC(N5CCCCC5)CC4)cc13)-c1cc3c(c(=O)n1C2)COC(=O)[C@]3(O)CC,inactive,
CCc1cccc(N(C)C(N)=Nc2cccc3ccccc23)c1,inactive,
NC(=O)Nc1ccc(Cl)cc1,inactive,
CN(C(=O)C(Cl)Cl)c1ccc(OC(=O)c2ccco2)cc1,inactive,
C/C=C/C=C/CCCCCCCO,inactive,
O=Cc1c(Cl)cccc1Cl,inactive,
O=C(NCCCN1CCOCC1)c1ccc(Cl)cc1,inactive,
